Results as given in the supplement of paper PMC10849652.
Targets with a hit are over-represented here; the source holds about 7,900 in all. About 0.6% of all pairs of compound and target were hits.

Columns and labels:
Assay in all cases: log2 fold change, soluble protein after heating vs DMSO (PISA); higher = thermal stabilisation; K562 cells, 10 uM, 30 min; active = over 0.2 and 3.5 SD of the protein, either way, in both replicates (recomputed)
[1] = compound: C1COCCN1CCN2C3=CC=CC=C3N=C2NC(=O)C4=CC(=CC=C4)[N+](=O)[O-] [IRAK-1-4 Inhibitor I]
Procedure, shortened: (§1)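 K562 cells (2×10^6 cells/mL) were treated with 10 μM compound for 30 min, and aliquots were heated for 3 min over 48°C-58°C. Pooled aliquots were extracted in PBS with 0.5% NP-40 at 4°C, and the supernatant after 21,000xg for 90 min was measured by TMTpro 16plex LC-MS/MS with channel sums equalised. Reported thermal stability, relative to control samples and from duplicates, is a log2 fold change.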

[2] = compound: C=CC(=O)N1CCC[C@@H](n2nc(-c3ccc(Oc4ccccc4)cc3)c3c(N)ncnc32)C1 [ibrutinib]
Procedure, shortened: as §1

[3] = compound: CC(=O)c1cnc2ccc(-c3cc(Cl)c(O)c(Cl)c3)nc2c1N[C@H]1CC[C@H](CN(C)C)CC1
Procedure, shortened: as §1

[4] = compound: CC(C)(C)Cn1c(N)nc2ccc(-c3[nH]c(C(C)(C)C)nc3-c3ccc(F)cc3)nc21 [ralimetinib]
Procedure, shortened: as §1

[5] = compound: CC(C)(O)CC(=O)NCCn1ccc2ncnc(Nc3ccc(Oc4cccc(C(F)(F)F)c4)c(Cl)c3)c21
Procedure, shortened: as §1

[6] = compound: CC(C)C1=C2N=C(C=C(N2N=C1)NCC3=CC=CC=C3)NCCCCCCN
Procedure, shortened: as §1

[7] = compound: CC(C)C[C@@H](C=O)NC(=O)[C@H](CC(C)C)NC(=O)[C@H](CC(C)C)NC(=O)OCc1ccccc1
Procedure, shortened: as §1

[8] = compound: CC(C)N(C[C@H]1O[C@@H](n2cnc3c(N)ncnc32)[C@H](O)[C@@H]1O)[C@H]1C[C@@H](CCc2nc3cc(C(C)(C)C)ccc3[nH]2)C1 [pinometostat]
Procedure, shortened: as §1

[9] = compound: CC1=C(C(CC(=O)N1)C2=CC=C(C=C2)C(F)(F)F)C(=O)NC3=C(C=C4C(=C3)C=NN4)F
Procedure, shortened: as §1

[10] = compound: CC1=C(C2=C(C=C1)C(=O)C3=CC=CC=C3N2CCCN)C
Procedure, shortened: as §1

Measured: log2 fold change

NDUFS4 (UniProt O43181)
inactive: [1] 0.076 | [2] 0.029 | [3] 0.062 | [4] 0.015 | [5] 0.022 | [6] 0.007 | [8] 0.013 | [9] 0.046 | [10] -0.193
active: [7] 0.274

OGFOD1 (UniProt Q8N543)
inactive: [1] 0.07 | [2] -0.036 | [3] 0.009 | [4] -0.05 | [5] -0.023 | [6] -0.018 | [7] 0.035 | [8] -0.011 | [9] -0.028 | [10] 0.036

OPA1 isoform 2 (UniProt O60313)
active: [6] -0.375
inactive: [1] -0.008 | [2] -0.009 | [3] -0.05 | [4] 0.043 | [5] -0.201 | [7] 0.004 | [8] 0.03 | [9] -0.006 | [10] 0.1

NOP2 isoform 4 (UniProt P46087)
UniProt P46087, sequence (P46087 whole entry, looked up): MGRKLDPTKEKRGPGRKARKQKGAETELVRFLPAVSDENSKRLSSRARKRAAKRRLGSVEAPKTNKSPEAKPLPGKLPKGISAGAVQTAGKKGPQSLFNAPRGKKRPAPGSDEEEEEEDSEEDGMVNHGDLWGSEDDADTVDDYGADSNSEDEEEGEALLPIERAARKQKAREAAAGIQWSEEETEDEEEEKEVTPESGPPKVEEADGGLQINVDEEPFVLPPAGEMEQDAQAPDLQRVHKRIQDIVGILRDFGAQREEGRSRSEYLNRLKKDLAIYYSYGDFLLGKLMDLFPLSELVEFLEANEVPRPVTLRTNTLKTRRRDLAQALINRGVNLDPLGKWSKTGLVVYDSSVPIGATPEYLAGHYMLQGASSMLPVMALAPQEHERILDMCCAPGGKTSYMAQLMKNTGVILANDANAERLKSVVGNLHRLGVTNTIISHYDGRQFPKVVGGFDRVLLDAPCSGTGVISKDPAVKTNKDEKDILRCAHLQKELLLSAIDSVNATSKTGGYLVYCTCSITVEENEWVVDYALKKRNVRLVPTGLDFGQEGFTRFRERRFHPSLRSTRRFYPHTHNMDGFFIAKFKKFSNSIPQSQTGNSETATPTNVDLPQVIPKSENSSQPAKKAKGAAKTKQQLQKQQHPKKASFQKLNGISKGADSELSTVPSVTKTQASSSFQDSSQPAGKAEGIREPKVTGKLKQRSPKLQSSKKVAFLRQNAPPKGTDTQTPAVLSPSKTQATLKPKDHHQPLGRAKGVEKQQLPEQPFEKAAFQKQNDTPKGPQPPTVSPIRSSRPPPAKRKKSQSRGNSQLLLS
inactive: [1] -0.111 | [2] -0.278 | [3] 0.308 | [4] 0.205 | [5] 0.163 | [6] 0.241 | [7] 0.194 | [8] 0.325 | [9] -0.062 | [10] -0.474

MRPL34 (UniProt Q9BQ48)
inactive: [1] -0.046 | [2] 0.107 | [3] 0.092 | [4] 0.164 | [5] 0.042 | [6] -0.137 | [7] 0.102 | [8] 0.196 | [9] 0.086
active: [10] -0.51

NFATC3 (UniProt Q12968)
inactive: [1] -0.116 | [2] 0.01 | [5] -0.105 | [6] -0.209 | [7] 0.145 | [8] 0.053 | [9] 0.015 | [10] -0.036
active: [3] -0.406 | [4] 0.386

NUDT21 (UniProt O43809)
inactive: [1] -0.057 | [2] 0.014 | [4] -0.022 | [5] 0.077 | [6] 0.066 | [7] 0.034 | [8] -0.022 | [9] -0.005
active: [3] -0.33 | [10] 0.246

NUMBL (UniProt Q9Y6R0)
inactive: [1] 0.144 | [2] -0.032 | [4] -0.032 | [5] 0.044 | [6] -0.026 | [7] 0.162 | [8] 0.111 | [9] -0.024
active: [3] -0.349

NRF1 isoform 4 (UniProt Q16656)
inactive: [1] -0.014 | [2] -0.007 | [3] -0.059 | [4] 0.024 | [5] 0.082 | [6] -0.125 | [7] -0.025 | [8] -0.004 | [9] -0.037
active: [10] -0.419

MRPS6 (UniProt P82932)
inactive: [1] -0.193 | [2] -0.007 | [3] -0.079 | [4] 0.012 | [5] -0.158 | [6] -0.003 | [7] -0.009 | [8] -0.007 | [9] 0.003 | [10] -0.139

NUP160 (UniProt Q12769)
inactive: [1] -0.03 | [2] -0.041 | [3] -0.13 | [4] -0.002 | [5] -0.032 | [6] -0.137 | [7] -0.01 | [8] 0.058 | [9] 0.001 | [10] -0.012

NARS2 (UniProt Q96I59)
UniProt Q96I59, sequence (Q96I59 whole entry, looked up): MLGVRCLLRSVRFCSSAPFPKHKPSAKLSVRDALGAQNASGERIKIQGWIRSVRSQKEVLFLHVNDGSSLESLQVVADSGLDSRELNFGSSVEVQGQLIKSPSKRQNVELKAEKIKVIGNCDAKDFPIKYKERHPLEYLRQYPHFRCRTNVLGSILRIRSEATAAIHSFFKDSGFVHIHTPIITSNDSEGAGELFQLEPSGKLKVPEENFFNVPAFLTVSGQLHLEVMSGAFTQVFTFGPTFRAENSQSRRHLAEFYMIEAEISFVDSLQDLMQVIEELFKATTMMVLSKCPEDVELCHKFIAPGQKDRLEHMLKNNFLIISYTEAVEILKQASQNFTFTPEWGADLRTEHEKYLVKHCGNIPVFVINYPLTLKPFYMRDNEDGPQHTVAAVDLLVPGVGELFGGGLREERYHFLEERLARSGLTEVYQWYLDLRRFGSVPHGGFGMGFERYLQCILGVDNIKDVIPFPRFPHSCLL
inactive: [1] 0.044 | [2] 0.03 | [3] 0.034 | [4] -0.034 | [5] -0.121 | [7] -0.019 | [8] -0.019 | [9] -0.002 | [10] -0.006
active: [6] -0.31

OSTM1 (UniProt Q86WC4)
inactive: [1] 0.05 | [2] -0.006 | [3] 0.013 | [4] 0.042 | [5] -0.081 | [6] -0.041 | [7] 0.079 | [8] -0.056 | [9] 0.015 | [10] -0.024

NME1 isoform 2 (UniProt P15531)
inactive: [1] 0.021 | [2] 0.107 | [3] -0.007 | [4] -0.035 | [5] 0.03 | [6] 0.041 | [7] 0.032 | [8] -0.017 | [9] -0.192 | [10] 0.038

NRDC isoform 2 (UniProt O43847)
inactive: [1] 0.003 | [2] -0.033 | [3] -0.026 | [4] 0.011 | [5] -0.04 | [6] 0.053 | [7] 0.029 | [8] 0.015 | [9] 0 | [10] 0.037

MSH3 (UniProt P20585)
UniProt P20585, sequence (P20585 whole entry, looked up): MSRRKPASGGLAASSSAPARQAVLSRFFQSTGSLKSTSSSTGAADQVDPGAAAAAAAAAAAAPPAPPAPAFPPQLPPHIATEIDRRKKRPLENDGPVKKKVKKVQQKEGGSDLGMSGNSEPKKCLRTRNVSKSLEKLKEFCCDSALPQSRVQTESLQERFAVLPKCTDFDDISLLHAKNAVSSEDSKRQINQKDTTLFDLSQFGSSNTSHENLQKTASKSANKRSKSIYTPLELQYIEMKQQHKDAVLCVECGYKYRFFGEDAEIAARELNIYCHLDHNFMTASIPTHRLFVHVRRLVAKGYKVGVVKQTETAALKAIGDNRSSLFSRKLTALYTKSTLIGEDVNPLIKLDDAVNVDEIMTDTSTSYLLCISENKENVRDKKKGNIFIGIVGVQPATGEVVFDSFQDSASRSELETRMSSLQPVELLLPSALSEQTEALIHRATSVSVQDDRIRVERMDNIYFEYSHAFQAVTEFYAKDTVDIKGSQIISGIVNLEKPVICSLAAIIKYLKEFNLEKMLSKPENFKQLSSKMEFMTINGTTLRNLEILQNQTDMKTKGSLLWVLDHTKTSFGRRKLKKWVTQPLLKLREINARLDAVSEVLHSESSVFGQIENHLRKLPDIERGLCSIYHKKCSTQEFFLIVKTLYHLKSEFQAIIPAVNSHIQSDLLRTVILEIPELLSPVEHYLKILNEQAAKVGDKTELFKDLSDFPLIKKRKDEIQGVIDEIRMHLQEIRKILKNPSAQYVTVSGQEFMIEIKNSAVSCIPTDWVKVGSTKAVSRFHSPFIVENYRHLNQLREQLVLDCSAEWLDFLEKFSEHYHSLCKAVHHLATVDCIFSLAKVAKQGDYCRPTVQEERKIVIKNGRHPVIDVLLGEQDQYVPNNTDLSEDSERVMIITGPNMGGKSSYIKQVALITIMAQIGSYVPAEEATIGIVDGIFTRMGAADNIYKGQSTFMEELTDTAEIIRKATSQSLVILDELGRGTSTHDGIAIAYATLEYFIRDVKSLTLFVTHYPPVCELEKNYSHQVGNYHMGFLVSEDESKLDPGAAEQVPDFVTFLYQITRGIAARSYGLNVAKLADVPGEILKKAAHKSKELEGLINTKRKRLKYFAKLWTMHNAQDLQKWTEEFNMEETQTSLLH
active: [10] 0.27
inactive: [1] -0.001 | [2] -0.002 | [3] 0.054 | [4] -0.053 | [5] 0.01 | [6] 0.068 | [7] 0.056 | [8] 0.043 | [9] 0.023

MON1B (UniProt Q7L1V2)
active: [6] -0.406
inactive: [1] 0.047 | [2] 0.037 | [3] -0.013 | [4] 0.095 | [5] -0.006 | [7] 0 | [8] -0.039 | [9] -0.023 | [10] 0

NMNAT1 (UniProt Q9HAN9)
inactive: [1] -0.007 | [2] 0.073 | [3] 0.05 | [4] 0.18 | [5] 0.13 | [6] 0.093 | [7] 0.168 | [8] 0.429 | [9] 0.051
active: [10] -0.674

NBN (UniProt O60934)
inactive: [1] -0.009 | [2] -0.008 | [3] -0.147 | [4] -0.028 | [5] -0.062 | [6] -0.025 | [7] 0.007 | [8] 0.009 | [9] -0.029 | [10] -0.02

NDUFA6 (UniProt P56556)
inactive: [1] -0.004 | [2] -0.031 | [3] -0.092 | [4] -0.046 | [5] -0.214 | [6] -0.05 | [7] -0.045 | [8] -0.083 | [9] -0.03 | [10] 0.175

MOV10 (UniProt Q9HCE1)
UniProt Q9HCE1, sequence (Q9HCE1 whole entry, looked up): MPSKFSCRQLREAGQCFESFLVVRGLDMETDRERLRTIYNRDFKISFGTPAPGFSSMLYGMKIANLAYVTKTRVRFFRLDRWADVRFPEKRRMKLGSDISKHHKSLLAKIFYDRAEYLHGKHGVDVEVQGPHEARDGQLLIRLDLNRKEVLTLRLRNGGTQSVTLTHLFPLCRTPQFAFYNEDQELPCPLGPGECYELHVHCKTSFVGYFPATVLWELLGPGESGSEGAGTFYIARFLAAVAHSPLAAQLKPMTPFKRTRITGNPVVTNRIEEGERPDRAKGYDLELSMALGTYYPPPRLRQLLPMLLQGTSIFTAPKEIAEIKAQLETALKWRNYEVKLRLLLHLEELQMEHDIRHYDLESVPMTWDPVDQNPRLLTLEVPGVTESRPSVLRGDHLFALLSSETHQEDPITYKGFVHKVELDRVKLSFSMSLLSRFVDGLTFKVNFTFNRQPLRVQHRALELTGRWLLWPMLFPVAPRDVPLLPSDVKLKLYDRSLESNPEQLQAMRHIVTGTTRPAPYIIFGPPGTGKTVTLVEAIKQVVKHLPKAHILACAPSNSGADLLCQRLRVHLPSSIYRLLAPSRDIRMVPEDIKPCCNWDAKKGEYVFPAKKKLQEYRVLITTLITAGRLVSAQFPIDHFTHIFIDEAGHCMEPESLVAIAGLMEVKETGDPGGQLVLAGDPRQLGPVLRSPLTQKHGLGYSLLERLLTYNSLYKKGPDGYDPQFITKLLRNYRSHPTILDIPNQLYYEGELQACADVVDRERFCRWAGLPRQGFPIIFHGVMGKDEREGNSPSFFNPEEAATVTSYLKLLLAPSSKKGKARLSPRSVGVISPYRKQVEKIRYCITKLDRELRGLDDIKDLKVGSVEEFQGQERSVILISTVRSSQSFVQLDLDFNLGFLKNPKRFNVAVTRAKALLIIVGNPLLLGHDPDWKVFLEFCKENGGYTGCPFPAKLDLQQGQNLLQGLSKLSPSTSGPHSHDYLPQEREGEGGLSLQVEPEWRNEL
inactive: [1] -0.135 | [2] 0.002 | [3] 0.069 | [4] 0.12 | [5] 0.082 | [6] 0.02 | [7] 0.033 | [8] 0.163 | [9] -0.052 | [10] -0.305

NGLY1 (UniProt Q96IV0)
UniProt Q96IV0, sequence (Q96IV0 whole entry, looked up): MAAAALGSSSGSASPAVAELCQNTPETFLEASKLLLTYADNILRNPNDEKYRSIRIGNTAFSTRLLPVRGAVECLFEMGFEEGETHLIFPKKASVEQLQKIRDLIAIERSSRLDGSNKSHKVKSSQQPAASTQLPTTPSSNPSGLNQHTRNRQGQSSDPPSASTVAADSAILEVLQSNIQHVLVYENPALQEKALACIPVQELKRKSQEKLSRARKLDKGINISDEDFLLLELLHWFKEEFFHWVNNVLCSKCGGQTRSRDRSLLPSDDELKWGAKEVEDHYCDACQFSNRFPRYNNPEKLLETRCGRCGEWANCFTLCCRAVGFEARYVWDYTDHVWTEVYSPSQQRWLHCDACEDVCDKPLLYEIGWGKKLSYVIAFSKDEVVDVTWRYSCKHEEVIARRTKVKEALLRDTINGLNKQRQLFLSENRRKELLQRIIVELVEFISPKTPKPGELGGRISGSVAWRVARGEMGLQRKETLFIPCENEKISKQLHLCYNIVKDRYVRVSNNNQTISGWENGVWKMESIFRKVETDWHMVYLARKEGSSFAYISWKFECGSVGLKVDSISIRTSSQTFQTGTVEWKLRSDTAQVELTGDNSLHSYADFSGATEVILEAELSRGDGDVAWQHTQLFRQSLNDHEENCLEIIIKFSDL
inactive: [1] -0.091 | [2] -0.052 | [3] -0.059 | [4] 0.018 | [5] -0.07 | [6] -0.071 | [7] 0.036 | [8] 0.088 | [9] 0.04 | [10] 0.123

NR2C2 isoform 2 (UniProt P49116)
inactive: [1] 0.004 | [2] 0.022 | [3] -0.062 | [4] -0.064 | [5] -0.048 | [6] -0.004 | [7] 0.058 | [8] 0.014 | [9] 0.045 | [10] -0.215

MRPS21 (UniProt P82921)
inactive: [1] -0.143 | [2] 0.029 | [3] 0.172 | [4] -0.038 | [5] -0.069 | [6] 0.063 | [7] 0.063 | [8] 0.052 | [9] -0.091 | [10] -0.207

ORC3 isoform 2 (UniProt Q9UBD5)
inactive: [1] -0.113 | [2] -0.015 | [3] -0.132 | [4] -0.059 | [5] -0.383 | [6] -0.338 | [7] -0.013 | [8] 0.012 | [9] 0.045 | [10] -0.049

OPHN1 (UniProt O60890)
UniProt O60890, sequence (O60890 whole entry, looked up): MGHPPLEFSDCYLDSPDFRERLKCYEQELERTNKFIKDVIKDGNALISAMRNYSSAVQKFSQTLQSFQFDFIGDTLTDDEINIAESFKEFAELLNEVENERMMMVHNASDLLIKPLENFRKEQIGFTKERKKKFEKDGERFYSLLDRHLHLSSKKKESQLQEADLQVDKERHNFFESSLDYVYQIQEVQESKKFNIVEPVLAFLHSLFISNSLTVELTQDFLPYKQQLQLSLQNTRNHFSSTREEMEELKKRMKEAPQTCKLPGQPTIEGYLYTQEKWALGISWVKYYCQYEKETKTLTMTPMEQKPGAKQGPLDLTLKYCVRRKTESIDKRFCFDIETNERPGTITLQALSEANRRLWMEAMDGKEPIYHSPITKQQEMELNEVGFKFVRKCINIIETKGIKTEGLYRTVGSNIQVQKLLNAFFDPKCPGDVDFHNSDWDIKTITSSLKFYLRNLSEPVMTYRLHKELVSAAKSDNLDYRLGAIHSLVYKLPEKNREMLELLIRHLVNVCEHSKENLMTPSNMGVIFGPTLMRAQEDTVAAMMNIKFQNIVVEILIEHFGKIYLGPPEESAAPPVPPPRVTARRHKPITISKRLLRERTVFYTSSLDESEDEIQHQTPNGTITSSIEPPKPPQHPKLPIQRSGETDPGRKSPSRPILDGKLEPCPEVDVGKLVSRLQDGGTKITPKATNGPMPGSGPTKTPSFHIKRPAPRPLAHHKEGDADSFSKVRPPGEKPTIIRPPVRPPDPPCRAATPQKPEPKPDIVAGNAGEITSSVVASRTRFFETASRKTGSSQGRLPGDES
inactive: [1] -0.086 | [2] -0.145 | [3] -0.021 | [4] -0.033 | [5] -0.146 | [6] 0.12 | [7] -0.042 | [8] -0.062 | [9] -0.034 | [10] 0.069

NFATC2IP (UniProt Q8NCF5)
inactive: [1] -0.014 | [2] -0.036 | [3] -0.051 | [4] -0.003 | [5] -0.224 | [6] -0.161 | [7] -0.006 | [8] -0.032 | [9] 0.069 | [10] -0.022

MYL12B (UniProt O14950)
UniProt O14950, sequence (O14950 whole entry, looked up): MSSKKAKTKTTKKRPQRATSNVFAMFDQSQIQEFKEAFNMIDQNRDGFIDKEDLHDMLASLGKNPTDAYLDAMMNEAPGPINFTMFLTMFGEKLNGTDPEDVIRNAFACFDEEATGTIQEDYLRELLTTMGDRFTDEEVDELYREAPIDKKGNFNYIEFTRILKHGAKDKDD
inactive: [1] 0.047 | [2] 0.043 | [3] 0.067 | [4] 0.143 | [5] -0.013 | [6] 0.005 | [7] -0.015 | [8] 0.011 | [9] -0.045 | [10] -0.004

MRPS9 (UniProt P82933)
active: [10] -0.243
inactive: [1] -0.061 | [2] 0.024 | [3] -0.022 | [4] -0.023 | [5] 0.001 | [6] -0.059 | [7] 0.07 | [8] 0.018 | [9] -0.048

NSMCE4A (UniProt Q9NXX6)
inactive: [1] 0.077 | [2] -0.116 | [3] -0.059 | [4] 0.051 | [5] 0.003 | [6] 0.252 | [7] 0.008 | [8] 0 | [9] -0.052 | [10] -0.124
